Results filed as inconclusive are left out. The source made the active and inactive calls. Rule for the calls: active = hit-call score of the fitted dose curve at least 0.9, where 1 is the maximum; inconclusive = response in the unintended direction; inactive = score below 0.9.
Key:
[1] = biological target: Cellular tumor antigen p53 (Homo sapiens) (UniProt P04637); assay: TOX21_p53_BLA_p2_ratio: Tox21 HCT-116 p53 Agonism Beta-lactamase Assay, Ratio, Phase 2 (AID 2283592)
Outline: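 Cleaved-to-uncleaved substrate ratio (460 vs 530 nm) measured in HCT116 cells with an inducible beta-lactamase reporter linked to p53 activity. Compounds incubated 16 h at 37C before 2 h room-temperature CCF4-AM loading.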

[2] = TOX21_p53_BLA_p3_viability: Viability Assessment in the Tox21 HCT-116 p53 Agonism Beta-lactamase Assay, Phase 3 (AID 2283593);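 note: cells exposed to compound for 16 h before reading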
Outline: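 HCT-116 cells (4000/well) rested 5 h at 37C, then got DMSO compounds by pin tool (217-fold dilution) for 16 h at 37C, 5% CO2. After the bla read, CellTiter-Glo was added and luminescence read at 30 min, room temperature.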

[3] = biological target: Cellular tumor antigen p53 (Homo sapiens) (UniProt P04637); assay: TOX21_p53_BLA_p3_ratio: Tox21 HCT-116 p53 Agonism Beta-lactamase Assay, Ratio, Phase 3 (AID 2283596)
Outline: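 Cells were seeded at 4000/well, rested 5 h at 37C, then dosed with DMSO compound solutions (217-fold dilution) for 16 h. CCF4-AM substrate was loaded for 2 h at room temperature, and the 460/530 nm emission ratio was fitted for gain of signal versus DMSO.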

[4] = biological target: Cellular tumor antigen p53 (Homo sapiens) (UniProt P04637); assay: TOX21_p53_BLA_p5_ratio: Tox21 HCT-116 p53 Agonism Beta-lactamase Assay, Ratio, Phase 5 (AID 2283599)
Outline: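 HCT-116 cells carrying a p53-inducible beta-lactamase reporter were seeded at 4000 cells/well and dosed after 5 h with compound in DMSO (217-fold dilution). After 16 h at 37C, CCF4-AM substrate was added for 2 h, and the 460/530 nm emission ratio was scored as gain-of-signal versus DMSO.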

[5] = TOX21_p53_BLA_p5_viability: Viability Assessment in the Tox21 HCT-116 p53 Agonism Beta-lactamase Assay, Phase 5 (AID 2283600)
Outline: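 Viability is taken from cellular ATP content, measured by luciferase luminescence in the same wells after the beta-lactamase ratio read. Cells are seeded at 4000 per well and exposed to DMSO-dissolved compounds, diluted 217-fold, for 16 h.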

[6] = biological target: Cellular tumor antigen p53 (Homo sapiens) (UniProt P04637); assay: TOX21_p53_BLA_p4_ratio: Tox21 HCT-116 p53 Agonism Beta-lactamase Assay, Ratio, Phase 4 (AID 2283601)
Outline: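 HCT116 cells carrying an inducible beta-lactamase reporter were plated at 4000 cells/well, rested 5 h, then exposed to compounds in DMSO (217-fold dilution) for 16 h at 37C. CCF4-AM substrate was loaded 2 h at room temperature; 460/530 nm emission ratio scored gain-of-signal versus DMSO.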

[7] = TOX21_p53_BLA_p4_viability: Viability Assessment in the Tox21 HCT-116 p53 Agonism Beta-lactamase Assay, Phase 4 (AID 2283597);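 note: hits lower the luminescence signal meaning cytotoxicity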
Outline: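 Viability is taken as cellular ATP: after 16 h compound exposure of HCT116 cells and a 2 h room-temperature CCF4-AM substrate step, CellTiter-Glo reagent is added and luminescence is measured 30 min later.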

Measured: AC50

Sequence of Cellular tumor antigen p53 (Homo sapiens) (P04637 whole entry, looked up): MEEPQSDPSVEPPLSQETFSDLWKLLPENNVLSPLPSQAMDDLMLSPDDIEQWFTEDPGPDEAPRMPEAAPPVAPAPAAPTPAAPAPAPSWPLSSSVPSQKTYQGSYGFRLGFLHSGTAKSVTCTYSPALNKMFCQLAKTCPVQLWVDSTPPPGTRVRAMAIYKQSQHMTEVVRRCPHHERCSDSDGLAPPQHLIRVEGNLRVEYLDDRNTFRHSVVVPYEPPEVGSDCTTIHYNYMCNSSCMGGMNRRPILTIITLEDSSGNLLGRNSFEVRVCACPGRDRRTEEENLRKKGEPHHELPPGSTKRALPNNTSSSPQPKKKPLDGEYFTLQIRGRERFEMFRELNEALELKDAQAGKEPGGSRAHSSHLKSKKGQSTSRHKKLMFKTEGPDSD

COC(=O)C1=C(C)NC(C)=C(C(=O)OC(C)(C)CN(C)CCC(c2ccccc2)c2ccccc2)C1c1cccc([N+](=O)[O-])c1 (stereo unspecified)
not listed: [6] | [7]
inactive: all other assays above

O=P(O)(O)OC(Cn1cncn1)(Cn1cncn1)c1ccc(F)cc1F
not listed: [6] | [7]
inactive: all other assays above

O=C(O)c1ccncc1
not listed: [7]
inactive: all other assays above

CCSC(=O)N(CC)CC
inactive: [1] | [2] | [3] | [4]

O=C(Nc1ccc(/C=C/c2ccc(NC(=O)c3cc(S(=O)(=O)O)c4cccnc4c3O)cc2S(=O)(=O)O)c(S(=O)(=O)O)c1)c1cc(S(=O)(=O)O)c2cccnc2c1O
not listed: [7]
inactive: all other assays above

C=COCC(C)C
inactive: [1] | [2] | [3] | [4]

c1ccc(CSCc2ccccc2)cc1
not listed: [7]
inactive: all other assays above

O=C(Oc1ccccc1)Oc1ccccc1
not listed: [7]
inactive: all other assays above

Cc1ncc([N+](=O)[O-])n1CC(C)O (stereo unspecified)
not listed: [7]
inactive: all other assays above

CCOc1cc(CC(=O)N[C@@H](CC(C)C)c2ccccc2N2CCCCC2)ccc1C(=O)O
not listed: [4] | [5]
inactive: all other assays above

CCCCC(CC)CN (stereo unspecified)
not listed: [4] | [5]
inactive: all other assays above

CC1(C)[C@@H]2CC[C@@]1(C)[C@H](OC(=O)CSC#N)C2
inactive: [1] | [2] | [3] | [4]

NCC(=O)O
not listed: [6] | [7]
inactive: all other assays above

CCCCOC(=O)/C=C\C(=O)OCCCC
not listed: [7]
inactive: all other assays above

C[N+]12CCC(CC1)C(OC(=O)C(O)(c1ccccc1)c1ccccc1)C2 (stereo unspecified)
not listed: [4] | [5]
inactive: all other assays above

O=Cc1ccccc1[N+](=O)[O-]
active: [1] 70.6 µM | [4] 68 µM
not listed: [7]
inactive: all other assays above

CC(S)C(C)S (stereo unspecified)
not listed: [7]
inactive: all other assays above

CCN(CC)CCNC(=O)COc1ccc(Cl)cc1
not listed: [4] | [5]
inactive: all other assays above

CC(=O)CC(=O)Nc1ccc2[nH]c(=O)[nH]c2c1
inactive: [1] | [2] | [3] | [4]

C=CC1CO1 (stereo unspecified)
not listed: [7]
inactive: all other assays above

CCC(CO)(CO)COCC(CC)(CO)CO
not listed: [7]
inactive: all other assays above

C/C=C(\C)C=O
not listed: [6] | [7]
inactive: all other assays above
